Reference: PubChem BioAssay (NCI)
About 79,000 compounds went through this panel and 15% of them were active in at least one assay; those are over-represented in the sample as a whole. Activity calls are given as the source filed them. No stated cut-off is given here; in the data, active means growth inhibition above about 70%; inactive means the rest.

Assays:
[1] = NCI Yeast Anticancer Drug Screen. Data for the rad50 strain (AID 155);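 further: 0% = growth of vehicle-only cultures of the same strain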; conditions: S. cerevisiae rad50 strain growth inhibition; at 50.0 µM; stronger effect = higher value
Procedure, shortened: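 Growth of the mutant yeast was measured after compound exposure and referenced to vehicle-treated cultures.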

[2] = NCI Yeast Anticancer Drug Screen. Data for the mec2-1 strain (AID 157); conditions: S. cerevisiae mec2-1 strain, at 50.0 µM, stronger effect = higher value
Procedure, shortened: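 Readout is yeast growth inhibition, normalised to vehicle-treated controls, in the mec2-1 strain exposed to compound.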

[3] = NCI Yeast Anticancer Drug Screen. Data for the sgs1 mgt1 strain (AID 161);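 further: 0% = growth of cultures given vehicle only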; conditions: S. cerevisiae sgs1 mgt1 strain, at 50.0 µM, stronger effect = higher value
Procedure, shortened: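 This yeast growth screen uses a strain with defined DNA-repair lesions; compound-treated growth is compared with vehicle-treated growth.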

[4] = NCI Yeast Anticancer Drug Screen. Data for the cln2 rad14 strain (AID 165);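 further: 0% = growth equal to vehicle treated cultures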; conditions: S. cerevisiae cln2 rad14 strain, at 50.0 µM, stronger effect = higher value
Procedure, shortened: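 Relative to vehicle controls, growth inhibition of compound-treated cln2 rad14 yeast was recorded.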

[5] = NCI Yeast Anticancer Drug Screen. Data for the bub3 strain (AID 167); conditions: S. cerevisiae bub3 mutant strain, at 50.0 µM, stronger effect = higher value
Procedure, shortened: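 Whole-cell yeast assay. The mutant strain was incubated with compounds, and growth inhibition was determined by comparison with vehicle-treated cells.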

[6] = NCI Yeast Anticancer Drug Screen. Data for the mlh1 rad18 strain (AID 175); conditions: S. cerevisiae mlh1 rad18 strain growth inhibition; at 50.0 µM; stronger effect = higher value
Procedure, shortened: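 Test agents were incubated with a yeast strain of defined genotype (DNA damage repair defect). Inhibition of growth was derived by comparison with vehicle-exposed cultures.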

Measured: growth inhibition

COc1c2cccc(Cl)c2cc2c(Cl)cccc12
inactive: [1] 6.3% | [2] -6.15% | [3] 1.3% | [4] 18.8% | [5] -11.2% | [6] 12.5%

COc1ccc(O)c(/C=N\N=C\c2cc(OC)ccc2O)c1
inactive: [1] -1.25% | [2] -1.15% | [3] -2.3% | [4] -22.5% | [5] 22.9% | [6] -2.8%

COc1ccc(S(=O)(=O)O)cc1N
inactive: [1] -21.2% | [2] -15.9% | [3] -13.5% | [4] -5.15% | [5] -11.9% | [6] -3.95%

COC(=O)c1nc(N)nc(C(=O)OC)c1C(=O)c1cccc([N+](=O)[O-])c1
inactive: [1] -11.1% | [2] -19.4% | [3] -33.2% | [4] 30.6% | [5] -21.7% | [6] -16.8%

O=Cc1cccc2ccc3cccc(C(=O)O)c3c12
inactive: [1] 34% | [2] 12% | [3] 17.9% | [4] 13.2% | [5] 30.1% | [6] -8.7%

O=CNCO
inactive: [1] 19.6% | [2] 14.2% | [3] 22.6% | [4] 18.9% | [5] 8.5% | [6] 19.1%

Cc1cc(OC(=O)c2ccc(N)cc2)ccc1C1=NCC(C)S1 (configuration not stated)
inactive: [1] 39% | [2] 20% | [3] 38% | [4] -3.05% | [5] 8.3% | [6] 0.1%

S=C(NNC(=S)Nc1ccccc1Cl)NNc1ccccc1
active: [1] 80.8% | [2] 82.8% | [3] 93.4% | [5] 82.8% | [6] 88.9%
inactive: [4] 68.2%

O=C(N/C(=C\c1cc(Cl)ccc1Cl)c1nc2ccccc2[nH]1)c1ccccc1
inactive: [1] 50.2% | [2] 8.65% | [3] 31.9% | [4] 25% | [5] 43.9% | [6] 42.3%

COc1ccc2c(c1)OC(OC)(c1ccc(OC)c(OC)c1)C(O)(OC)C2=O (configuration not stated)
inactive: [1] 39.4% | [2] 14.8% | [3] 27.6% | [4] 19.6% | [5] 11.8% | [6] 29%

c1cc2nc(c1)CSCCCCCCCCSC2
inactive: [1] -3.25% | [2] 41% | [3] 17.8% | [4] -10.1% | [5] 55% | [6] 36%

O=S(=O)(c1ccccc1)C1CCCCC1I (configuration not stated)
inactive: [1] 45.9% | [2] 3.5% | [3] 21.4% | [4] -30.5% | [5] 23.7% | [6] 18.8%

CSCCC(NC(=O)OC(C)(C)C)C(=O)NCCNc1ccc(NCCNC(=O)C(CCSC)NC(=O)OC(C)(C)C)c2c1C(=O)c1ccccc1C2=O (configuration not stated)
inactive: [1] 19.4% | [2] 7.9% | [3] -24.2% | [4] 3.85% | [5] -9.5% | [6] -43.3%

C1CCCCCC2=C(CCCC1)CCCO2
inactive: [1] 7.4% | [2] -7.5% | [3] 2.35% | [4] -19.3% | [5] 10.2% | [6] 0.2%

O=[S@@]1Nc2cc3ccccc3cc2S1
inactive: [1] 23.2% | [2] -3.35% | [3] 17.6% | [4] 17.1% | [5] -14.9% | [6] 39.2%

Cc1nc(C)c(CC#N)s1
inactive: [1] -9.25% | [2] -10% | [3] -1.75% | [4] -15.1% | [5] -2% | [6] 13.7%

C#CC1(c2ccccc2)OCCO1
inactive: [1] 21.9% | [2] 17.4% | [3] 16.3% | [4] 4.55% | [5] -13.2% | [6] 27.4%

COC(=O)CC1=CCCc2ccccc21
inactive: [1] -3.95% | [2] 1.55% | [3] -2.85% | [4] 7% | [5] 0.35% | [6] -22.2%

Cc1cccc(NC(=O)c2ccc(Cl)c(Cl)c2)c1
inactive: [1] 11.3% | [2] 13.7% | [3] -0.25% | [4] -65.6% | [5] 30.4% | [6] -8.65%

CC1(C)NC(=S)N(O)C1(C)C
inactive: [1] 0.1% | [2] -5.65% | [3] -19.8% | [4] -11.9% | [5] 10.8% | [6] -4.8%

CC(C)=CCOc1ccc(-c2coc3cc4c(c(O)c3c2=O)C=CC(C)(C)O4)cc1
inactive: [1] 15.7% | [2] 3.1% | [3] 15.9% | [4] 13.3% | [5] 24% | [6] 26.8%

CC[n+]1ccc2cc(OC)c(OC)cc2c1Cc1ccc(OC)c(OC)c1
inactive: [1] -18% | [2] -5.55% | [3] -5.85% | [4] -34% | [5] -1.2% | [6] -16.1%

COC(=O)c1ncn(Cc2ccccc2)c1O (tested in a mixture with another compound)
inactive: [1] 8.7% | [2] -2.2% | [3] 8.55% | [4] 16.3% | [5] 8.15% | [6] 36%

Cc1cc(C)c(C#N)c(SC(C(=O)Nc2cc(C(F)(F)F)ccc2Cl)c2ccccc2)n1 (configuration not stated)
inactive: [1] 2.35% | [2] -13.2% | [3] 23.6% | [4] 19.1% | [5] 2.95% | [6] 8.25%

COc1ccc(NC(=O)C2C(=O)N(c3ccc(OC)cc3)C(=O)/C2=N\N)cc1 (configuration not stated)
inactive: [1] 11.6% | [2] -19.4% | [3] -2.9% | [4] -57.6% | [5] 19.4% | [6] 3.35%

Cc1cccc(C)c1NC(=O)C(=O)CC(=O)c1sc(Nc2c(C)cccc2C)nc1C
inactive: [1] 12.1% | [2] -10.9% | [3] 26.2% | [4] -22.9% | [5] 16.6% | [6] 16.9%

N#C/C(=C\c1ccccc1Br)C(=O)c1ccccc1
inactive: [1] 15.2% | [2] 6.15% | [3] -3.35% | [4] 11.4% | [5] -12.8% | [6] -14.3%

CCC1(O)C(=O)c2ccccc2N(c2ccccc2)C1=O (configuration not stated)
inactive: [1] 9.05% | [2] 3.7% | [3] 4% | [4] -5.85% | [5] 8.3% | [6] 18.2%

COc1ccc2ccccc2c1C1NC(=O)c2ccccc2N1 (configuration not stated)
inactive: [1] 13.1% | [2] -17.8% | [3] 5.75% | [4] 8.9% | [5] 12.5% | [6] 0.1%

COc1ccccc1Nc1nc(-c2ccc([N+](=O)[O-])o2)cs1
inactive: [2] 36.2% | [5] 44%
active: [1] 70.6% | [3] 87.1% | [4] 92.8% | [6] 92.3%

COc1ccc(COC(=O)Oc2ccc(Cl)cc2)cc1OC
active: [1] 93.8% | [4] 79.8% | [5] 90.5% | [6] 94.8%
inactive: [2] 63.3% | [3] 50.7%

CN1C2CCC1C1N=NN(c3cc(C(F)(F)F)cc(C(F)(F)F)c3)C1(N1CCOCC1)C2 (configuration not stated)
inactive: [1] -20.9% | [2] -9.6% | [3] -27.7% | [4] 0.35% | [5] -11.9% | [6] -21.8%

O=C(O)CCN(CCC(=O)O)S(=O)(=O)c1ccccc1
inactive: [1] -4.55% | [2] -43.4% | [3] -4.65% | [4] -103% | [5] -17.6% | [6] 22.9%

CCOc1ccc(OCC)c(N)c1
inactive: [1] -25.9% | [2] 2.1% | [3] -2.5% | [4] -44% | [5] 10.2% | [6] -19.5%

CC1CC(=O)Oc2ccccc21 (configuration not stated)
inactive: [1] 35.5% | [2] 5.7% | [3] 3.8% | [4] -3.35% | [5] 5.95% | [6] 1.5%

CN(/N=C/c1ccnc2ccccc12)c1ccc([N+](=O)[O-])cc1[N+](=O)[O-]
inactive: [1] -31.3% | [2] -10.9% | [3] -19.5% | [4] 8.1% | [5] -6.95% | [6] -12.6%

CCN(CC)C(=O)C1(C)NS(=O)(=O)c2ccccc2C1=O (configuration not stated)
inactive: [1] -7.05% | [2] 10.1% | [3] -4.15% | [4] -31.9% | [5] -10.8% | [6] -9.45%

O=c1c2c(oc3c(Cl)cc(Cl)cc13)CCCC2
inactive: [1] 13.3% | [2] -19.6% | [3] -1.8% | [4] 7.6% | [5] 5.8% | [6] 4.05%

COP(=O)(OC)/C(=C\c1cn(C(c2ccccc2)(c2ccccc2)c2ccccc2)cn1)NC(C)=O
inactive: [1] -9.65% | [2] -32% | [3] -11.4% | [4] -22.1% | [5] -19.1% | [6] -10.2%

O=[N+]([O-])c1cc(Cl)ccc1Nc1ccccc1
inactive: [1] 51.3% | [2] 32.5% | [3] 57.1% | [4] 4.65% | [5] 24.8% | [6] 53.5%

CCCCNCCCNCCCC
inactive: [1] 4.95% | [2] -3.4% | [3] 0.65% | [4] -0.7% | [5] 25.5% | [6] 2.6%

CC(C)(C)C(=O)[CH-]C(=O)C(F)(F)F.CC(C)(C)C(=O)[CH-]C(=O)C(F)(F)F.CC(C)(C)C(=O)[CH-]C(=O)C(F)(F)F.[Ru+3]
inactive: [1] 25.8% | [2] -4.65% | [3] 1.7% | [4] -1.35% | [5] 8.5% | [6] 24.4%
